Hit rate of the full screen: of about 5,500 compounds, about 2,000 (36%) were called active. Roughly 18% stayed inconclusive and do not appear here. Rule as the data show it: active = normalized growth mostly below about 0.91 (no sharp cut-off); inconclusive = no clear call, values can overlap the other calls; inactive = mostly above about 0.92. The list shows a part of the results.
Experiment: chemical genetic growth profiling, strain panel (AID 1159580);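 also: tested at 20 µM; growth read once vehicle control cultures reached saturation at 30 °C; 1 = growth at the plate median or of vehicle wells; lower values mean less growth of the strain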
Conditions: growth OD

Measured: normalized growth

O=c1[nH]cnc2nc[nH]c12
inactive: S. cerevisiae deletion strains, locus YJR066W, strain TOR1, hits give low values 0.979 | S. cerevisiae deletion strains, locus YJR075W, strain HOC1, hits give low values 1.01 | S. cerevisiae deletion strains, locus YKL009W, strain mrt4, hits give low values 0.974 | S. cerevisiae deletion strains, locus YKL068W, hits give low values 1.02 | S. cerevisiae deletion strains, locus YKL085W, strain MDH1 (second series), hits give low values 0.984 | S. cerevisiae deletion strains, locus YKL085W, strain MDH1, hits give low values 0.984 | S. cerevisiae deletion strains, locus YKL160W, strain elf1, hits give low values 1.01 | S. cerevisiae deletion strains, locus YKR001C, strain vps1, hits give low values 0.975 | S. cerevisiae deletion strains, locus YKR026C, strain gcn3, hits give low values 1.02 | S. cerevisiae deletion strains, locus YKR091W, strain srl3, hits give low values 1.02 | S. cerevisiae deletion strains, locus YLL001W, strain dnm1, hits give low values 1.01 | S. cerevisiae deletion strains, locus YLL026W, hits give low values 1.02 | S. cerevisiae deletion strains, locus YLL041C, strain sdh2, hits give low values 1.02 | S. cerevisiae deletion strains, locus YLR027C, strain aat2, hits give low values 1.01 | S. cerevisiae deletion strains, locus YLR039C, strain RIC1, hits give low values 1.01 | S. cerevisiae deletion strains, locus YLR058C, strain SHM2, hits give low values 1 | S. cerevisiae deletion strains, locus YLR102C, strain apc9, hits give low values 0.979 | S. cerevisiae deletion strains, locus YLR113W, strain HOG1, hits give low values 1.01 | S. cerevisiae deletion strains, locus YLR221C, strain rsa3, hits give low values 1.02 | S. cerevisiae deletion strains, locus YLR258W, strain gsy2, hits give low values 1.01 | S. cerevisiae deletion strains, locus YLR262C, strain YPT6 (second series), hits give low values 1.02 | S. cerevisiae deletion strains, locus YLR262C, strain YPT6, hits give low values 0.991 | S. cerevisiae deletion strains, locus YLR268W, strain sec22, hits give low values 0.971 | S. cerevisiae deletion strains, locus YLR320W, strain mms22, hits give low values 1.03 | S. cerevisiae deletion strains, locus YLR330W, strain CHS5, hits give low values 0.998 | S. cerevisiae deletion strains, locus YLR342W, strain FKS1 (second series), hits give low values 0.975 | S. cerevisiae deletion strains, locus YLR342W, strain FKS1, hits give low values 1.02 | S. cerevisiae deletion strains, locus YLR357W, strain rsc2, hits give low values 1.04 | S. cerevisiae deletion strains, locus YLR370C, strain arc18, hits give low values 1 | S. cerevisiae deletion strains, locus YLR371W, strain rom2, hits give low values 0.962 | S. cerevisiae deletion strains, locus YLR384C, strain iki3, hits give low values 1 | S. cerevisiae deletion strains, locus YLR418C, strain cdc73, hits give low values 0.994 | S. cerevisiae deletion strains, locus YML016C, strain PPZ1, hits give low values 0.995 | S. cerevisiae deletion strains, locus YML032C, strain rad52, hits give low values 0.988 | S. cerevisiae deletion strains, locus YML120C, strain ndi1, hits give low values 1.01 | S. cerevisiae deletion strains, locus YML124C, strain tub3, hits give low values 0.978 | S. cerevisiae deletion strains, locus YMR058W, strain fet3, hits give low values 1.02 | S. cerevisiae deletion strains, locus YMR078C, strain ctf18, hits give low values 0.997 | S. cerevisiae deletion strains, locus YMR125W, strain sto1, hits give low values 1.01 | S. cerevisiae deletion strains, locus YMR129W, hits give low values 1.01 | S. cerevisiae deletion strains, locus YMR205C, strain PFK2, hits give low values 1.02 | S. cerevisiae deletion strains, locus YMR223W, strain ubp8, hits give low values 0.985 | S. cerevisiae deletion strains, locus YMR231W, strain pep5, hits give low values 0.987 | S. cerevisiae deletion strains, locus YMR263W, strain SAP30, hits give low values 0.999 | S. cerevisiae deletion strains, locus YMR307W, strain GAS1, hits give low values 1.02 | S. cerevisiae deletion strains, locus YNL067W, strain RPL9B, hits give low values 1.02 | S. cerevisiae deletion strains, locus YNL071W, strain lat1, hits give low values 1.01 | S. cerevisiae deletion strains, locus YNL153C, strain GIM3, hits give low values 1.02 | S. cerevisiae deletion strains, locus YNL183C, strain NPR1, hits give low values 0.978 | S. cerevisiae deletion strains, locus YNL209W, strain ssb2, hits give low values 1.02 | S. cerevisiae deletion strains, locus YNL233W, strain BNI4, hits give low values 0.999 | S. cerevisiae deletion strains, locus YNL248C, strain rpa49, hits give low values 1.02 | S. cerevisiae deletion strains, locus YNL250W, strain rad50, hits give low values 0.977 | S. cerevisiae deletion strains, locus YNL271C, strain bni1, hits give low values 0.978 | S. cerevisiae deletion strains, locus YNL298W, strain CLA4, hits give low values 1 | S. cerevisiae deletion strains, locus YNL307C, strain MCK1, hits give low values 0.982 | S. cerevisiae deletion strains, locus YNL322C, strain KRE1 (second series), hits give low values 1.02 | S. cerevisiae deletion strains, locus YNL322C, strain KRE1, hits give low values 1.01 | S. cerevisiae deletion strains, locus YNR049C, strain mso1, hits give low values 1.03 | S. cerevisiae deletion strains, locus YNR052C, strain pop2, hits give low values 0.978 | S. cerevisiae deletion strains, locus YOL012C, strain htz1 1.01 | S. cerevisiae deletion strains, locus YOL147C, strain pex11, hits give low values 0.98 | S. cerevisiae deletion strains, locus YOR001W, strain rrp6, hits give low values 1.02 | S. cerevisiae deletion strains, locus YOR061W, strain CKA2, hits give low values 0.99 | S. cerevisiae deletion strains, locus YOR069W, strain VPS5, hits give low values 0.988 | S. cerevisiae deletion strains, locus YOR070C, strain gyp1, hits give low values 1.01 | S. cerevisiae deletion strains, locus YOR080W, strain dia2, hits give low values 1.03 | S. cerevisiae deletion strains, locus YOR083W, strain WHI5, hits give low values 1.01 | S. cerevisiae deletion strains, locus YOR106W, strain vam3, hits give low values 1.01 | S. cerevisiae deletion strains, locus YOR136W, strain idh2, hits give low values 0.973 | S. cerevisiae deletion strains, locus YOR144C, strain elg1, hits give low values 0.989 | S. cerevisiae deletion strains, locus YOR184W, strain ser1, hits give low values 0.98 | S. cerevisiae deletion strains, locus YOR231W, strain MKK1, hits give low values 1.02 | S. cerevisiae deletion strains, locus YOR265W, strain rbl2, hits give low values 1.03 | S. cerevisiae deletion strains, locus YOR270C, strain vph1, hits give low values 1.11 | S. cerevisiae deletion strains, locus YOR290C, strain snf2, hits give low values 1 | S. cerevisiae deletion strains, locus YOR316C, strain cot1, hits give low values 0.989 | S. cerevisiae deletion strains, locus YPL051W, strain arl3, hits give low values 1.03 | S. cerevisiae deletion strains, locus YPL055C, strain LGE1, hits give low values 1.03 | S. cerevisiae deletion strains, locus YPL078C, strain atp4, hits give low values 1.02 | S. cerevisiae deletion strains, locus YPL106C, strain sse1, hits give low values 0.994 | S. cerevisiae deletion strains, locus YPL240C, strain hsp82, hits give low values 1.01 | S. cerevisiae deletion strains, locus YPL256C, strain CLN2, hits give low values 0.996 | S. cerevisiae deletion strains, locus YPR119W, strain clb2, hits give low values 0.99 | S. cerevisiae deletion strains, locus YPR141C, strain kar3, hits give low values 0.977 | S. cerevisiae deletion strains, locus YPR163C, strain tif3, hits give low values 0.988 | S. cerevisiae deletion strains, locus YPR167C, strain met16, hits give low values 0.965 | S. cerevisiae deletion strains, strain wtn01, hits give low values 0.975 | S. cerevisiae strains, strain wild type, hits give low values 1

— PubChem BioAssay AID1159580 (chemical genetic matrix, 2015)
